Drawing on PubChem BioAssay (NCI), this text covers growth for 19 compounds.

The panel holds about 83,000 compounds, 20% with a hit somewhere; the sample as a whole holds those more often.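 Step 1: grow cells in 96-well plates. Step 2: add test compound at a single concentration. Step 3: incubate 48 h. Step 4: record percent growth.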 A number with no mark means an inactive call. Calls of active or inactive are those of the source. The calls were made as follows: active = growth percent below 10; inactive = the rest.

The test system of the assay is SF-539 CNS. Put plainly: NCI-60 one-dose screen, 48 h (100 = growth as untreated, 0 = no growth, -100 = all killed). As to conditions: 10 µM.
In the case of `CCNc1nc2c(cnn2C)c(=O)[nH]1`, the growth was 104%. As to `O=[N+]([O-])c1cccc(N=Nc2ccc(O)cc2O)c1`, the growth is 89.7%.

As for `CC(=O)/C(Cc1ccccc1)=N/O`, the growth is 91.9%. With `O=[N+]([O-])c1ccccc1N=Nc1ccc(O)cc1O` the figure was 113%.

Consider `CCn1c(=O)n(C)c2c(=O)n(C)c(=O)n(C)c21`, for which the growth was 106%. With `O=P(O)(O)OCC(O)CO` (centres undefined) the figure was 105%; with `CCCCCCCCCCC1CO1` (centres undefined), 105%.

As to `CC(=O)OCCO`, the growth was 104%. For the compound `CC(=O)OCC(=O)[C@@]1(O)CC[C@H]2[C@@H]3CC[C@@H]4C[C@H](O)CC[C@]4(C)[C@H]3C(=O)C[C@@]21C`, the growth is 100%. As for `COc1cc2c3cc1Oc1c(OC)c(OC)cc4c1C(Cc1ccc(O)c(c1)Oc1ccc(cc1)CC3N(C)CC2)N(C)CC4` (centres undefined), the figure is -23.5% (active).

With `COc1cccc(/C=N/NC(=S)NC2CC3CCC2C3)c1O` (centres undefined), the growth is 69.8%. As for `O=S(=O)(Cc1ccccc1)c1ccccc1`, the figure is 97.7%; as for `COc1cc2nn(-c3ccccc3N)nc2cc1OC`, 96.5%; as for `CC1C(=O)c2ccccc2CC1C(=O)O` (centres undefined), 101%. Take `O=[N+]([O-])c1ccc(S(=O)(=O)NN=C2CCCCC2)cc1`: the growth was 109%. With `CC(=O)c1ccc(N=C(C#N)C2=C(O)c3ccccc3C2=O)cc1` the figure was 107%; with `CNc1nc(NC)c2cn[nH]c2n1`, 103%.

In the case of `CC(=Nc1ccccc1)C1=C(O)C(Cc2cccc(F)c2)NC1=O` (centres undefined), the growth was -17.5% (active). In the case of `CCOC(=O)c1ccc(NC(=S)P(=O)(c2ccccc2)c2ccccc2)cc1`, the growth is 106%.
